Giardia FBPA inh: qHTS Assay for Inhibitors of Fructose-1,6-bisphosphate Aldolase from Giardia Lamblia. A8B2U2. purified Giardia FBPA. Potency, µM (series often up to 59.6 µM), for the others: at the top dose activity, negative = inhibition, hits mostly inhibitors. hit rate 0.71% among 290,000; also: potency is read from the fitted curve at half-maximal effect; % is scaled to controls: 0 for no effect and ±100 for the full control effect; nearly all actives have a fitted effect of over 55% in size
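40 nM FBPA preincubated 10 min at RT with compound (up to 57.5 uM final), then substrate plus GAPDH/TPI/NAD/arsenate coupling and diaphorase/resazurin added. Fluorescence read after 20 min at RT, 525/598 nm.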
NS1 inh: qHTS Assay for Inhibitors of Influenza NS1 Protein Function | Potency, µM (titrated, usually from 46.1 µM), inactives show at the highest dose activity, positive = more growth | AID 2326, 2010 | hit rate 0.4% among 270,000; calls by dose curve; also: potency is read from the fitted curve at half-maximal effect; actives are rising curves; nearly all actives have a fitted effect of over 50% in size
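In this qHTS, NS1 from influenza A is expressed in budding yeast, where it slows growth. Cells are switched from glucose to 2% galactose medium (pH 6.0, -URA), treated with compound, and growth recovery is read at OD600.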
CHX counter: Cycloheximide Counterscreen for Small Molecule Inhibitors of Shiga Toxin; max response, %; hit rate 12% among 300,000; cell reporter, cycloheximide protein synthesis inhibition counterscreen; in the data active = max response mostly above about 13%, no sharp cut-off; inactive = mostly below about 14%; also: read at 38.3 µM for the half of the compounds with a filed dose; 0% is about no effect
LmPK inhibitor: qHTS Assay for Inhibitors of Leishmania Mexicana Pyruvate Kinase (LmPK); Q27686; purified LmPK, Kinase-Glo ATP luminescence, 1 h; Potency, µM (top dose mostly 57.5 µM), for the others: at the top dose activity change, negative = inhibition, usual class: inhibitors; hit rate 0.37% among 290,000; AID 1721, 2009; also: potency is read from the fitted curve at half-maximal effect; % is scaled to controls: 0 for no effect and ±100 for the full control effect
Target sequence (Q27686 whole entry, looked up): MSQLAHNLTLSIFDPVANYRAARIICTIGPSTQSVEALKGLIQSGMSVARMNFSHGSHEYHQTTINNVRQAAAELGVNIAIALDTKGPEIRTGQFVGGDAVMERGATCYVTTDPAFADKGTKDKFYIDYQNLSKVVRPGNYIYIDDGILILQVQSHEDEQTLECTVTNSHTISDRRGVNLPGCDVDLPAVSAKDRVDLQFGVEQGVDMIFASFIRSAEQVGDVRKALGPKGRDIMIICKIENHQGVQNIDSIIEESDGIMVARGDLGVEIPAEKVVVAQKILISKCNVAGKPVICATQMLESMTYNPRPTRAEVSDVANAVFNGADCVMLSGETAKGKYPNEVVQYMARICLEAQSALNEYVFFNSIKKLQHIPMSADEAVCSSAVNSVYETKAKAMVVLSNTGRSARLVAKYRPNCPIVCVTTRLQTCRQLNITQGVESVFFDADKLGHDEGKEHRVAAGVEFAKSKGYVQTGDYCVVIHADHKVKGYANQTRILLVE
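Purified LmPK (0.1 nM) converted ADP (0.1 mM) to ATP with PEP (0.5 mM) in imidazole buffer pH 7.2 with KCl and MgCl2, 1 h at room temperature. ATP was read by Kinase-Glo luminescence; data normalized to uninhibited and no-enzyme controls.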
Shiga toxin inh: A qHTS for Small Molecule Inhibitors of Shiga Toxin; Vero cells, Shiga toxin protein synthesis inhibition reporter; inhibition, % at 38.7 µM; hit rate 9.2% among 290,000; in the data active = inhibition mostly above about 28%, no sharp cut-off; inactive = mostly below about 43%; also: 0% is about no effect
* marks the source's active call; other numbers are inactive results; i = inactive; ? = inconclusive; / = no result given; [ ] = another dose, or the depositor's remark. Only some compounds are listed: those with a hit (about 14% of all), similar ones and a draw of the others. Unless noted, calls follow the shape of the dose curve; as a rule, active = well fitted curve in the direction sought with a large enough effect; inconclusive = small, poorly fitted or top-dose-only effect, or another doubt; inactive = no such curve, though single readings can be large; an effect the other way counts as inactive or inconclusive.

SMILES | Giardia FBPA inh | NS1 inh | CHX counter | LmPK inhibitor | Shiga toxin inh
Cc1ccc(NC(=O)c2c(C(F)(F)F)nn(C)c2SCc2cccc(C(F)(F)F)c2)cc1C | -5% | 7% | 20* | 4% | 51*
O=C(COc1ccc2ccccc2c1)N1CCN(C(=O)c2ccco2)CC1 | 1% | / | 12 | -1% | -7
C/C(=N\NC(=O)c1c[nH]c2ccccc12)c1ccc(C)o1 | 0% | -1% | 3 | -4% | 12
CCCCn1c(NC(=O)c2ccco2)c(C(=O)OCC)c2nc3ccccc3nc21 | 5µM* | -38% | -1 | 1% | -4
COc1ccc(C(=O)NNS(=O)(=O)c2ccccc2)cc1 | 3% | 15% | 17* | 0% | 55
COc1ccc(C)cc1S(=O)(=O)N1CCCC(C(=O)N2CCN(c3ccccc3)CC2)C1 (configuration not stated) | -5% | -14% | 0 | 11% | -4
c1cc2c(cc1OCCNC1CCCC1)CCC2 | -21% | 8% | 8 | -1% | -4
Cc1cccc(-c2cccc(-c3cc(=O)oc4cc5c(cc34)OCO5)c2)c1 | 3%[89.2 µM] | / | 9 | / | i
O=C(Nc1ccn(-c2ccccc2)n1)c1ccccc1Br | -15% | -9% | 38* | -4% | 50*
COC(=O)NC(c1cccc(C)c1)[C@@]1(C(=O)OC)CCCC1=O (some centres not stated) | -4%[12.9 µM] | / | / | / | /
CCCCCCOC(=O)c1ccccc1N | 0% | 5% | 39* | 10% | 76
CC(C)NC(=O)COc1coc(CN2CCN(c3ccccc3F)CC2)cc1=O | -3% | -1% | 13 | -5% | -11
O=C(O)C1CCN(c2ccccc2[N+](=O)[O-])CC1 | 2% | / | 4 | 9% | -12
CCCCOC(=O)c1ccc(NC(=O)c2cnc3n(c2=O)CCS3)cc1 | 2% | 6% | -5 | 7% | -14
Cc1cc(-c2csc(N)n2)c(C)n1Cc1ccco1 | -20% | 6% | 36* | -5% | 33
C/C(=N\N1C(=O)c2ccccc2NC1c1ccccc1)c1ccccc1O (configuration not stated) | 2% | -1% | 23* | 0% | 67*
NC[C@@H]1O[C@H](O[C@H]2[C@H](O)[C@H](O[C@@H]3O[C@H](CO)[C@@H](O)[C@H](N)[C@@H]3O)[C@@H](N)C[C@H]2N)[C@@H](O)[C@H](O)[C@@H]1O | 1%[21.7 µM] | / | / | / | /
COc1ccc(CC(=O)Nc2ccc(C(=O)Nc3ccccc3C(=O)O)cc2)cc1OC | 15% | -1% | 23* | -4% | -16
CC(=Nc1ccc(C)cc1)c1sc2ccccc2c1O | 1% | 8% | 35* | -26% | 92*
CN(C)/C=C(\C#N)C(=O)Nc1ccc(F)cc1 | 0% | 9% | 16* | -14% | 50*
O=C(Nc1ccc(Oc2ncccn2)cc1)c1ccco1 | -1% | -8% | 13 | -14% | 43
Cc1cccc(C)c1NC(=O)NC1(C(=O)NCCN2CCOCC2)CCCCC1 | 2% | / | 1 | 3% | 30
COc1ccc(NC(=O)c2c(F)c(F)c(F)c(F)c2F)cc1Cl | 3% | -7% | 6 | 5% | 24
CN=C1S/C(=C\c2ccc(OCC(=O)OC)c(OC)c2)C(=O)N1C | 14% | -33% | 13* | -6% | /
CCc1noc(C)c1C(=O)Nc1nnc(C2CCCCC2)s1 | 2% | / | 8 | 2%[11.5 µM] | 33
SMILES | Giardia FBPA inh | NS1 inh | CHX counter | LmPK inhibitor | Shiga toxin inh
COc1cccc(-c2cc(C(=O)Nc3cccnc3)no2)c1 | -1% | -79% | 31* | -21% | 80*
COc1ccc(NC(=O)CS(=O)(=O)c2ccccc2Cl)cc1 | 5% | -4% | 16* | 4% | 29
O=C(/C=C/c1ccccc1)NC1CCSC1=O (configuration not stated) | 0% | -1% | 39* | -7% | 70*
C[C@@H]1/C=C\CC(=O)OC[C@H](C)C(=O)N2CCC[C@@H]2C(=O)OC1 | 3%[12.9 µM] | / | / | / | /
c1ccc(SCCCCN2CCOCC2)cc1 | ? | -17% | 15* | 1% | 42
Cn1c(SCC(=O)NC2CCCCC2)nnc1-c1ccncc1 | 7% | -19% | -3 | 4% | -11
CCCCOC(=O)c1cc(=O)[nH]c2ccccc12 | 2% | 23% | 11* | 2% | 12
COc1ccccc1N(Cc1ccccc1)S(=O)(=O)c1cccc(C(=O)Nc2cc(C)ccn2)c1 | -5% | 2% | 43* | -26% | 58*
